A selection: hits, their analogues and other compounds. The true share with any hit is near 6.9%.
S-ASM inh: Inhibitors of Secretory Acid Sphingomyelinase (S-ASM): qHTS; 340,000 tested, 0.006% active; Sphingomyelin phosphodiesterase (Homo sapiens), P17405; AID 504937, 2011; Potency, µM (titrated, usually from 57.5 µM), for the others: top-dose activity change, negative = inhibition, actives largely listed as inhibitors; placental ASM, HMU-PC fluorogenic substrate, 60 min; also: potency is read from the fitted curve at half-maximal effect
Target sequence (P17405 47-631 limits assumed): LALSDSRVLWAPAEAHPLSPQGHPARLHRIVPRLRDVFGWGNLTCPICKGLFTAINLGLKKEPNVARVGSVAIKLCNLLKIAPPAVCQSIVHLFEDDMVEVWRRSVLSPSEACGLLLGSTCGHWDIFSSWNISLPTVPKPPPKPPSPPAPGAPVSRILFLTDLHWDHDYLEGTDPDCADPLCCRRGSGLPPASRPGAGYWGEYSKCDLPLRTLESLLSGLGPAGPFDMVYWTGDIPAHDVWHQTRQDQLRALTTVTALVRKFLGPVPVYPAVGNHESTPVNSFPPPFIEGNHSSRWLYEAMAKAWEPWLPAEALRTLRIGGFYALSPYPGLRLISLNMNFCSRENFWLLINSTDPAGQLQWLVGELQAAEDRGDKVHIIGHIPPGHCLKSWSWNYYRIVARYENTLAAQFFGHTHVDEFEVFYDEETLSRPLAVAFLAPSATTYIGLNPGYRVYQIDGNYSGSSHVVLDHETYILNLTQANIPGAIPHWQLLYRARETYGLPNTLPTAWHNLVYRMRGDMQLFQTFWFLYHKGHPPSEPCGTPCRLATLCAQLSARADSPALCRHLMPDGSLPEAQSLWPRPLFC
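Human placenta-derived ASM enzyme was preincubated with compound for 10 minutes at room temperature, then given fluorogenic substrate HMU-PC0 (9 uM final) for 60 minutes at 37 °C; a pH 10 stop preceded fluorescence reading at Ex 386/Em 447 nm.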
MCF10A rereplic: A quantitative high throughput screen for small molecules that induce DNA re-replication in MCF 10a normal breast cells. MCF 10A DNA re-replication, Hoechst nuclear intensity, 48 h. Potency, µM (highest dose often 46.1 µM), for inactives: top-dose activity, positive = re-replication, most hits filed as activators. 350,000 tested, 2.9% active. AID 624296, 2012; also: potency is read from the fitted curve at half-maximal effect; % of control where 0% means no effect; nearly all actives have a fitted effect of over 50% in size
KB-3-1 tox: qHTS assay for MDR1-selective chemotherapeutics: Primary screen using the parental adenocarcinoma cell KB-3-1. Potency, µM (highest dose often 46.1 µM), usual class: cytotoxic. 400,000 tested, 1.4% active. KB-3-1 viability, CellTiter-Glo ATP luminescence, 72 h. AID 1347075, 2019; also: potency is read from the fitted curve at half-maximal effect; % is scaled to controls: 0 for no effect and ±100 for the full control effect; nearly all actives have a fitted effect of over 60% in size
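Here the drug-naive KB-3-1 line serves as comparator for MDR sub-line selectivity; cells received compound titrations, 72 h at 37 °C, then CellTiter-Glo readout.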
KB-V1 cytotox: qHTS assay for MDR1-selective chemotherapeutics: Primary screen using the drug-selected MDR subline cells KB-V1 | 400,000 tested, 3.4% active | KB-V1 MDR cells viability, CellTiter-Glo, 72 h | AID 1347076, 2019 | Potency, µM (top dose mostly 46.1 µM), hits mostly cytotoxic; also: potency is read from the fitted curve at half-maximal effect; % is scaled to controls: 0 for no effect and ±100 for the full control effect; nearly all actives have a fitted effect of over 60% in size
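Cells of the MDR subline KB-V1 are plated, dosed with compound at multiple concentrations, and incubated 72 h at 37 degrees C; CellTiter-Glo is then added and luminescence read after 10 min.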
SW480 rerep: A quantitative high throughput screen for small molecules that induce DNA re-replication in SW480 colon adenocarcinoma cells; SW480 DNA re-replication, Hoechst DNA content imaging, 48 h; Potency, µM (top dose mostly 46.1 µM), for the others: at the top dose re-replication activation, hits mostly activators; 340,000 tested, 1.8% active; AID 624297, 2012; also: potency is read from the fitted curve at half-maximal effect; % of control where 0% means no effect; nearly all actives have a fitted effect of over 55% in size
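SW480 cells exposed to compounds for 48 hr at 37 C, 5% CO2, then Hoechst-stained 40 min. Nuclear DNA content imaged by fluorescence scanning (405 nm excitation, 500-530 nm emission); re-replication scored as increased high-intensity nuclei.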
Giardia killer: Small Molecules that selectively kill Giardia lamblia: qHTS. Giardia lamblia trophozoite viability. activity change, % at 7.66 µM, hits read low. 340,000 tested, 0.15% active. AID 540267, 2011; in the data active = activity change below about -80%; inconclusive = between about -30% and that limit;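 also: parasites exposed to compound for two days anaerobically before the ATP read; % is scaled to controls: 0 for no effect and ±100 for the full control effect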
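Luminescent ATP signal served as the viability read-out, measured 15-30 min after adding ATP detection reagent to trophozoites that had been incubated with compounds for 48 hrs at 37 deg C anaerobically at 100 cells/well.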
Starred values were filed as active, the others as inactive; i = inactive; ? = inconclusive; . = not tested or not shown; [ ] = another dose, or the depositor's remark. Unless noted, calls follow the shape of the dose curve; as a rule, active = well fitted curve in the direction sought with a large enough effect; inconclusive = small, poorly fitted or top-dose-only effect, or another doubt; inactive = no such curve, though single readings can be large; an effect the other way counts as inactive or inconclusive.

SMILES	S-ASM inh	MCF10A rereplic	KB-3-1 tox	KB-V1 cytotox	SW480 rerep	Giardia killer
Cc1ccccc1N1CCN(C(=S)c2ccc([N+](=O)[O-])cc2)CC1	-1.6%	8.5%	i	16.4µM*	-0.8%	-10.4
CCOc1ccc2nc(C)cc(Nc3ccccc3OCC)c2c1	.	.	i	i	.	.
O=C(COc1ccccc1)Nc1c(C(=O)N2CCN(c3ccc(F)cc3)CC2)oc2ccccc12	.	.	i	i	.	.
O=C(C(=O)c1cc(Br)ccc1O)c1cc(Br)ccc1O	-6.0%	2.59µM*	23.1µM*	?	?	0.3
CC(=O)c1ccc(Nc2cc(C)nc3nc(Cc4ccccc4)nn23)cc1	.	.	i	i	.	.
O=C(N/N=C/c1ccc([N+](=O)[O-])o1)C(O)c1ccccc1 (centres undefined)	-14.3%	11.6µM*	?	i	?	-84.0*
COC(=O)c1ccc(-n2c(C)cc(C(=O)CSc3cccc[n+]3[O-])c2C)cc1	-0.3%	1.3µM*	i	?	-4.0%	10.5
CC(C)Cc1ccc(S(=O)(=O)Nc2cccnc2)cc1	-2.7%	14.5%	i	i	4.61µM*	-13.9
N=c1ccn(Cc2ccc(Cl)c(Cl)c2)cc1	3.8%	9.2%	?	i	-0.3%	-17.3
CCOC(=O)C(Nc1ccc2ccccc2c1)C(=O)OCC	4.0%	4.61µM*	i	i	13µM*	9.3
Oc1ccc2ccccc2c1/C=N/Nc1nnc(-c2ncc[nH]2)c2ccccc12	-16.6%	?	?	?	0.651µM*	-9.0
Cc1nc(N2CCN(C(=O)c3ccco3)CC2)c2c3c(sc2n1)CCC3	0.3%	-0.3%	?	8.2µM*	-3.7%	2.3
Cc1ccc(Nc2nc3ccccc3n3nnnc23)cc1	89.9%	?	i	i	-126.2%	8.9
Cc1ccc(-c2noc(CCC(=O)Nc3ccccc3C)n2)cc1	3.0%	35.6%	i	16.4µM*	-0.7%	27.0
Cc1ccc(NC(=S)NC(=O)c2ccc(-c3ccc(Cl)cc3)o2)c(O)c1	-1.7%	?	?	?	7.4%	1.0
CCOc1ccc(-c2cn3c(n2)sc2cc(C(=O)NC4CCCc5ccccc54)ccc23)cc1 (centres undefined)	.	.	i	?	.	.
CCCCNC(=O)C1(C)CCN1C(=O)c1cc(OC)ccc1Br (centres undefined)	.	.	i	i	.	.
Cc1cccc(OCC(=O)Nc2ccccc2N2CCN(C)CC2)c1	0.5%	-0.5%	i	?	4.7%	-0.7
CCN(CC)c1ccc(-c2nn3c(-c4ccccc4OC)nnc3s2)cc1	i	?	0.82µM*	1.46µM*	1.3µM*	0.6
CCN(C1CCCCC1)S(=O)(=O)c1ccc(S(=O)(=O)NCCc2ccncc2)cc1	4.1%	?	i	20.6µM*	10.6%	5.7
Cc1ccc(Nc2c(-c3ccccc3)nc3cnccn23)cc1	18.5%	23.1µM*	i	i	16.9%	-14.0
O=C(Nc1nccs1)c1nc(-c2ccccc2)n(-c2ccccc2)n1	-0.3%	15.7%	i	i	-4.5%	-6.6
COc1ccc([C@@H]2[C@@H]3C(=O)N(C(C)(C)C)C(=O)[C@@H]3[C@]3(C)C(=O)N(c4ccc(C(F)(F)F)cc4)C(=O)N23)cc1	1.7%	18.3%	i	i	-1.5%	-25.1
CCCOc1ccc(-c2cccc(NS(=O)(=O)c3cc(OC)ccc3OC)c2)nn1	.	.	i	i	.	.
Cc1cccc(Nc2nc(N)nc(CCl)n2)c1	3.2%	?	?	i	?	8.5
SMILES	S-ASM inh	MCF10A rereplic	KB-3-1 tox	KB-V1 cytotox	SW480 rerep	Giardia killer
COc1ccc(Cc2nnc(NC(=O)c3ccc(OC)c(OC)c3)s2)cc1	4.2%	3.66µM*	?	i	?	32.6
CN(C)c1nc(OCCNC(=O)Nc2ccccc2)nc(N(C)C)n1	2.2%	-0.8%	i	i	-9.8%	5.8
O=C(c1ccc2c(c1)N(Cc1cccc(F)c1)C(=O)c1ccccc1S2)N1CCCC1	.	.	i	i	.	.
O=C(O)c1ccc(C2NCC(c3ccccc3Cl)c3c2[nH]c2ccccc32)cc1 (centres undefined)	45.6%	-0.1%	i	i	1.2%	1.6
COC(=O)CC1Oc2ccc(F)cc2-n2cc(-c3ccc(Cl)cc3)nc21 (centres undefined)	.	.	i	i	.	.
CCOC(=O)CSc1cccc2cccnc12	10.7%	20.4%	?	23.1µM*	6.51µM*	-3.0
Cc1ccc(/C=N/Nc2nc(C(C)(C)C)cs2)o1	13.6%	9.2µM*	i	i	-56.3%	-5.9
CCOc1ccc(NC(=O)c2nc(S(=O)(=O)Cc3ccc(C)cc3)ncc2Cl)cc1	.	.	?	i	.	.
Cc1cc(C)n2nc(/C(C#N)=C/c3ccccn3)c(C#N)c2n1	2.3%	6.51µM*	i	i	3.26µM*	-3.3
COC(=O)c1[nH]c(C)c(/C(O)=C2\C(=O)C(=O)N(CCN3CCOCC3)C2c2cccs2)c1C (centres undefined)	-1.9%	7.5%	i	i	-3.7%	-6.8
CCOC(=O)c1[nH]c2ccccc2c1NC(=O)c1ccc(OC)c(OC)c1	.	.	i	i	.	.
Cc1ccc(S(=O)(=O)N(C)Cc2ccc(C(=O)N/N=C/c3ccc(OC(F)F)cc3)cc2)cc1	4.2%	?	i	16.4µM*	2.8%	5.0
COc1ccc(-c2nc3cnccn3c2Nc2ccc(C)cc2)cc1	103.2%	0.3%	i	i	4.7%	11.6
CCCC(C)(C)C(=O)N1CCC1(C)C(=O)NS(=O)(=O)c1ccccc1Cl (centres undefined)	.	.	i	i	.	.
CCc1cc(SC#N)cc(CC)c1NC(=O)CCl	3.5%	16.4µM*	20.6µM*	?	23.1µM*	-6.4
O=C(Nc1ccc(Cl)cn1)c1cc2c(s1)-c1ccccc1OC2	i	?	i	i	?	-27.4
c1ccc(COn2nnc3ccccc32)c(COn2nnc3ccccc32)c1	-4.3%	?	i	16.4µM*	-6.8%	9.6

Assay outcomes as filed in PubChem BioAssay.
